An excerpt weighted towards active compounds, which were near 10% of everything screened.
3T3 cytotox: kills NIH 3T3 cells. Potency, µM (highest dose often 96.7 µM), without a hit: at the highest dose activity change, negative = cytotoxicity, hits mostly inhibitors. actives 4.3% (n = 94,000). AID 1345082. NIH 3T3 viability, CellTiter-Glo ATP luminescence, 48-72 h; note: % is set by controls: 0 for no effect and ±100 for the full control effect; nearly all actives have a fitted effect of over 55% in size
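Cells were seeded at 400 per well, treated with pin-transferred compound, and kept 48 or 72 hr at 37 °C before CellTiter-Glo addition and luminescence imaging of cellular ATP.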
FLuc inh-1: Photinus pyralis luciferase inhibition; P08659; purified P. pyralis luciferase, luminescence, biochemical; Potency, µM (highest dose often 115 µM), hits mostly inhibitors; actives 2.5% (n = 76,000); AID 1347043; note: % is set by controls: 0 for no effect and ±100 for the full control effect; nearly all actives have a fitted effect of over 65% in size
Target sequence (P08659 whole entry, looked up): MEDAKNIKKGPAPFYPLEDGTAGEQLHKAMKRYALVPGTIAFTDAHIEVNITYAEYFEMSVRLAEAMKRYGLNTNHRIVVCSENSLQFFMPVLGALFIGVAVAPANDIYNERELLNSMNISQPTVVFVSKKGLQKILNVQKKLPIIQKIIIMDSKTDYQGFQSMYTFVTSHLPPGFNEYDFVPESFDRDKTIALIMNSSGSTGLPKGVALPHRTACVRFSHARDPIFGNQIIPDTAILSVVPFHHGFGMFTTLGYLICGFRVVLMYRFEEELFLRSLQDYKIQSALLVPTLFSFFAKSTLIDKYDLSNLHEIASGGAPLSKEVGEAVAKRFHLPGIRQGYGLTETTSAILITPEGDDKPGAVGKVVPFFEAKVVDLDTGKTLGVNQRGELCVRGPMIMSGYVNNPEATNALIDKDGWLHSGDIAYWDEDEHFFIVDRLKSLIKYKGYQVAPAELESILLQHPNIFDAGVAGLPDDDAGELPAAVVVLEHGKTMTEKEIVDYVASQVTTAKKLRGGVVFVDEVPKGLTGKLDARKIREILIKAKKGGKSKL
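Luminescence read by CCD imager after adding enzyme (10nM final) to wells holding compound, titrated in qHTS. Substrates 10uM each D-luciferin and ATP; buffer 50mM Tris acetate pH 7.5, 10mM Mg acetate, Tween-20, BSA.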
GPT2 inh: blocks human glutamate pyruvate transaminase 2; Q8TD30; Potency, µM (top dose mostly 57.7 µM), inactives show at the highest dose activity change, negative = inhibition, hits mostly inhibitors; actives 0.25% (n = 100,000); Recombinant GPT2, coupled pyruvate oxidase/HRP Amplex Red fluorescence; note: % is set by controls: 0 for no effect and ±100 for the full control effect; nearly all actives have a fitted effect of over 60% in size
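GPT2 10ng/uL, a-KG 250uM, L-Ala 2mM, HEPES pH7.5 + 0.0001% Tween; 30 min RT. Then Amplex mix (PO/HRP/ThPP), 30 min RT dark, fluorescence. AOA 50uM used as positive control.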
NPR1 antag: blocks ANP-stimulated signaling of human Npr1 receptor; P16066; HEK293 hNpr1 GloSensor cGMP, ANP-stimulated luminescence; Potency, µM (titrated, usually from 46.3 µM), for inactives: at the top dose activity change, negative = inhibition, hits mostly inhibitors; actives 1.6% (n = 76,000); calls by dose curve; note: % is set by controls: 0 for no effect and ±100 for the full control effect; nearly all actives have a fitted effect of over 60% in size
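HEK293 cells stably expressing human Npr1 and cGMP GloSensor pGS-40F, loaded 2 h with 2% GloSensor reagent, given compound 30 min at room temperature. Luminescence read before and 20 min after 0.1 nM hNppA.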
HEK293 tox: kills HEK 293 cells; HEK 293 viability, ATP luminescence (CellTiter-Glo), 48-72 h; Potency, µM (series often up to 115 µM), without a hit: at the top dose activity change, negative = cytotoxicity, actives largely listed as inhibitors; actives 6.6% (n = 94,000); AID 1345083; note: % is set by controls: 0 for no effect and ±100 for the full control effect; nearly all actives have a fitted effect of over 60% in size
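Viability of HEK 293 cells, plated at 250 cells/well, was judged by cellular ATP after compound treatment for 48 or 72 hr. Luminescence was imaged 10 min after CellTiter-Glo addition at room temperature.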
FLuc SDR -ATP: binders stabilizing firefly luciferase, without ATP; Purified FLuc-C-HiBiT, Nano-Glo HiBiT luminescence, no ATP; shares compounds with FLuc inh-1; AID 1963318; actives 7.8% (n = 1,300); Potency, µM (highest dose often 32.7 µM), inactives show at the top dose activation (signal gain), hits mostly activators; note: nearly all actives have a fitted effect of over 55% in size
FLuc SDR ATP: stabilizes firefly luciferase with ATP present. actives 8.7% (n = 1,300). shares compounds with FLuc inh-1. purified FLuc-C-HiBiT + ATP, HiBiT complementation luminescence. Potency, µM (highest dose often 32.7 µM), inactives show at the highest dose activation (gain of signal), hits mostly activators;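 note: signal reports ligand binding via conformational change of the enzyme rather than luciferase catalysis; % of control where 0% means no effect; nearly all actives have a fitted effect of over 55% in size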
FLuc inh-2: firefly luciferase enzyme inhibition. shares compounds with FLuc inh-1. purified FLuc-C-HiBiT enzyme, luciferin luminescence. Potency, µM (titrated, usually from 32.7 µM), without a hit: top-dose activity change, negative = inhibition, usual class: inhibitors. actives 42% (n = 1,300). AID 1963320; note: % is set by controls: 0 for no effect and ±100 for the full control effect; nearly all actives have a fitted effect of over 70% in size
* = called active by the depositor; [ ] = dose if it differs, or a comment. Unless noted, calls come from the whole dose curve; as a rule, active = well fitted curve in the direction sought with a large enough effect; inconclusive = small, poorly fitted or top-dose-only effect, or another doubt; inactive = no such curve, though single readings can be large; an effect the other way counts as inactive or inconclusive. Potency is the fitted concentration of half-maximal effect.

Screening O=C(NC1CCN(Cc2cccc(-c3cccs3)c2)CC1)c1ccc(C(F)(F)F)cc1 returned 3T3 cytotox inconclusive, GPT2 inh inactive and HEK293 tox inconclusive.
For Cc1ccc(C2=NC3(CCN(C(=O)Cc4cccc(F)c4)CC3)ON2)cc1 the results were 3T3 cytotox inconclusive, FLuc inh-1 inactive, GPT2 inh -23%, NPR1 antag -14% and HEK293 tox -24%.
CC(=O)NCCNC(=O)C[C@@H]1c2nc(NC(=O)C3CCCCC3)sc2C[C@@H]2[C@](C)(CO)[C@H](O)CC[C@]21C was read as 3T3 cytotox -10%, FLuc inh-1 inactive, GPT2 inh 1%, NPR1 antag -2% and HEK293 tox -2%.
COCCOCC(OC)OC was read as GPT2 inh -7%.
For O=C(c1cccs1)N1CCN2CCS(=O)(=O)N(C3CC3)C(=O)C2C1 (stereo unspecified) the results were 3T3 cytotox -6%, GPT2 inh 4% and HEK293 tox 1%.
Screening CN1CCCN(C(=O)Nc2ccc3c(c2)OCCO3)c2ccccc21 returned 3T3 cytotox inconclusive, FLuc inh-1 11µM*, GPT2 inh 0%, NPR1 antag -16%, HEK293 tox -18%, FLuc SDR -ATP 26%, FLuc SDR ATP inconclusive and FLuc inh-2 inconclusive.
Screening O=c1c2c(n(Cc3cccnc3)n1-c1ccccc1)CN(CC1CCOC1)CC2 (stereo unspecified) returned 3T3 cytotox inconclusive, FLuc inh-1 inactive, GPT2 inh -6%[88.5 µM], NPR1 antag 2%[70.6 µM] and HEK293 tox 2%[172 µM].
Screening CNC(=O)c1nc2cccnc2n(CC(C)C)c1=O returned 3T3 cytotox -19%[138 µM], GPT2 inh inactive and HEK293 tox -13%[172 µM].
For CCN1c2cc(C(=O)Nc3ccc(C)c(F)c3)ccc2C(=O)N2CCCC21 (stereo unspecified) the results were 3T3 cytotox -20%, FLuc inh-1 inactive, GPT2 inh inactive, NPR1 antag 5% and HEK293 tox -18%.
Screening CN(C)c1cccc(C(=O)NC2CCN(c3cc(-c4ccc(Cl)cc4)[nH]n3)CC2)c1 returned 3T3 cytotox 32µM*, FLuc inh-1 7.1µM*, GPT2 inh -13%, NPR1 antag inconclusive, HEK293 tox inconclusive, FLuc SDR -ATP 12%, FLuc SDR ATP 9.9µM* and FLuc inh-2 6.2µM*.
`COc1cccc(N2CC3(COCC2=O)CN(c2ccc(C(F)(F)F)cn2)C3)c1` gave 3T3 cytotox inconclusive, FLuc inh-1 inactive, GPT2 inh inconclusive, NPR1 antag -4%[70.6 µM] and HEK293 tox inconclusive.
C[C@@H](Cc1cc2c(c(C(N)=O)c1)N(CCCO)CC2)NCCOc1ccccc1OCC(F)(F)F was read as GPT2 inh inactive.
Cc1ccc(-n2ncc3c(N4CCCC(C)C4)ncnc32)cc1C (stereo unspecified) was read as FLuc SDR -ATP 3.5µM*, FLuc SDR ATP 1.2µM* and FLuc inh-2 0.16µM*.
Screening Cc1ccc(CNc2ncncc2-c2nc(-c3ccccc3)no2)cc1 returned 3T3 cytotox -7%, FLuc inh-1 inactive, GPT2 inh -1%, NPR1 antag -7% and HEK293 tox inconclusive.
COc1ccc(-c2nc(C)c(CCNC(=O)c3c(F)cccc3F)s2)cc1 was read as FLuc SDR -ATP 17%, FLuc SDR ATP 15% and FLuc inh-2 -20%.
`CC1(NC(=O)C2CC2)CN(Cc2nc(-c3ccccc3)cs2)C1` gave 3T3 cytotox inconclusive, FLuc inh-1 13µM*, GPT2 inh -20%[88.5 µM], NPR1 antag inconclusive, HEK293 tox -29%[172 µM], FLuc SDR -ATP 16%[49.3 µM], FLuc SDR ATP 13%[49.3 µM] and FLuc inh-2 inconclusive.
For Cc1ccc(NC(=O)N2CCC(CCNC(=O)C3CCC3)CC2)cc1F the results were 3T3 cytotox -24%, FLuc inh-1 11µM*, GPT2 inh 1%, NPR1 antag -23%, HEK293 tox -12%, FLuc SDR -ATP inconclusive, FLuc SDR ATP inconclusive and FLuc inh-2 inconclusive.
`CCSc1ccc(C(=O)Nc2ccc(-c3nc4ccc(C)cc4s3)cc2)cc1` gave FLuc SDR -ATP 14%, FLuc SDR ATP 8% and FLuc inh-2 -5%.
`Cc1ccc(C2=NC3(CCN(C(=O)c4cccc(N(C)C)c4)CC3)ON2)cc1` gave 3T3 cytotox -24%, FLuc inh-1 14µM*, GPT2 inh inactive, NPR1 antag -17%, HEK293 tox -24%, FLuc SDR -ATP 21%, FLuc SDR ATP inconclusive and FLuc inh-2 inconclusive.
`FC(F)(F)c1cc(-c2nc3ccccc3s2)cc(C(F)(F)F)c1` gave FLuc SDR -ATP 13%, FLuc SDR ATP 12% and FLuc inh-2 inconclusive.
For Cn1cc(CNC(=O)C2CCN(c3nc(-c4ccccc4)nc4c3CCC4)CC2)cn1 the results were 3T3 cytotox inactive, FLuc inh-1 inactive, GPT2 inh -7%, NPR1 antag 6% and HEK293 tox inactive.
`O=C1CC2(CCN(CC3CC3)CC2)Oc2ccccc21` gave 3T3 cytotox inconclusive, FLuc inh-1 7.9µM*, GPT2 inh -1%[88.5 µM], NPR1 antag 35µM*, HEK293 tox inconclusive, FLuc SDR -ATP 17%[49.3 µM], FLuc SDR ATP inconclusive and FLuc inh-2 inconclusive.
CCc1[nH]c2c(CNC(=O)C(C)O)cc(C)cc2c1C (stereo unspecified) was read as 3T3 cytotox -16%, FLuc inh-1 inactive, GPT2 inh -5%, NPR1 antag -8% and HEK293 tox -17%.
For O=C(O)c1ccc(-c2noc(-c3cccc(F)c3)n2)cc1 the results were FLuc SDR -ATP 17%, FLuc SDR ATP inconclusive and FLuc inh-2 5µM*.
`COCC(=O)N[C@@H]1CN(Cc2c(F)cccc2Cl)C[C@H]1CO` gave 3T3 cytotox -15%, FLuc inh-1 inactive, GPT2 inh -8%, NPR1 antag 0% and HEK293 tox -16%.
For CC1CCC(NC(=O)c2noc(-c3ccccc3F)n2)CC1 (stereo unspecified) the results were 3T3 cytotox -21%, FLuc inh-1 8.9µM*, GPT2 inh inconclusive, NPR1 antag -10%, HEK293 tox -27%, FLuc SDR -ATP 15%, FLuc SDR ATP 19% and FLuc inh-2 inconclusive.
`Cc1cc(-c2nc3ccccc3s2)ccc1NC(=O)c1cc(Cl)ccc1Cl` gave FLuc SDR -ATP 17%, FLuc SDR ATP 8% and FLuc inh-2 -5%.
